# Data from PubChem BioAssay (Tox21).
# Several values for one entry are separate records, joined by “and”; a condition that tells them apart may be missing. Identical values can stand only once. Results filed as inconclusive are left out. Where a call stands in place of a potency, no number is given. Activity calls are given as the source filed them. Unless noted, calls follow the shape of the full dose curve.
# Tests used:
# [1] = qHTS assay to identify small molecule agonists of the sonic hedgehog signaling (Shh) pathway (AID 1259368); also: nearly all actives have a fitted effect of over 15% in size; also: potency is read from the fitted curve at half-maximal effect
# How it was run: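 Following a 24 hr incubation with DMSO-dissolved compounds at 37 C, 5% CO2, Gli1-Luc NIH/3T3-derived cells received luciferase reagent for 30 min at room temperature prior to luminescence measurement.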
# [2] = qHTS assay to identify small molecule antagonists of the sonic hedgehog signaling (Shh) pathway (AID 1259369); also: nearly all actives have a fitted effect of over 45% in size; also: potency is read from the fitted curve at half-maximal effect
# How it was run: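 Read-out is luminescence from a firefly luciferase gene controlled by the Gli1 response element, in 3T3Gli1-Luc cells pre-incubated 4hr then exposed to compounds and conditioned medium for 24hr.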
# [3] = biological target: Estrogen receptor beta (Homo sapiens) (UniProt Q92731); assay: qHTS assay to identify small molecule antagonists of the estrogen receptor beta (ER-beta) signaling pathway (AID 1259378; active = well fitted inhibition curve with a large enough effect in the signal ratio in the repeat runs, not every such curve was filed as active; the % refers to the signal ratio; also: potency is read from the fitted curve at half-maximal effect)
# Chain of Estrogen receptor beta (Homo sapiens) (Q92731 whole entry, looked up): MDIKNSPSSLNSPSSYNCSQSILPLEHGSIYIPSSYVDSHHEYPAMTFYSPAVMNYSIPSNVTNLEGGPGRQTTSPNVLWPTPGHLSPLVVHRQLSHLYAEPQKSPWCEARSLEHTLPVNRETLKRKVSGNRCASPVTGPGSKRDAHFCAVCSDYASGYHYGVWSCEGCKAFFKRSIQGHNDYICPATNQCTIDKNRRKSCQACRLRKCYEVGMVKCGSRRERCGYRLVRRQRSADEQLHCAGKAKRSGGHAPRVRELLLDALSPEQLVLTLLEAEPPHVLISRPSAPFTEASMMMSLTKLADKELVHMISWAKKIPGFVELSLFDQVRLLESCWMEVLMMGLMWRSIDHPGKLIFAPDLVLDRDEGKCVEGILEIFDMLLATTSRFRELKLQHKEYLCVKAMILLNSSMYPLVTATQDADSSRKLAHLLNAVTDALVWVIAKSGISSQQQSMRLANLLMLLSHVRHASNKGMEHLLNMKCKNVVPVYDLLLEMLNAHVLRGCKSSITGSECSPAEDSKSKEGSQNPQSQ
# How it was run: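 Antagonist mode: compounds added to beta-lactamase reporter HEK293T ER-beta-UAS cells stimulated with E2 (1nM final), 16 hr at 37C. LiveBLAzer B/G FRET substrate, 2 hours room temperature, fluorescence read-out.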
# [4] = qHTS assay to identify small molecule agonists of the androgen receptor (AR) signaling pathway in the presence of an antagonist - cell viability counter screen (AID 1259379; active = well fitted curve in the direction sought with a large enough effect in the repeat runs; an effect the other way counts as inactive or inconclusive; also: nearly all actives have a fitted effect of over 25% in size; also: potency is read from the fitted curve at half-maximal effect)
# How it was run: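 Each compound was tested at 15 concentrations on MDA-kb2 cells in the presence of 3.0uM nilutamide. Viability was measured by CellTiter-Fluor fluorescence after a 16 hr incubation at 37C in a CO2-free atmosphere.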
# [5] = qHTS assay to identify small molecule agonists of the estrogen receptor beta (ER-beta) signaling pathway - cell viability counter screen (AID 1259380; active = well fitted curve in the direction sought with a large enough effect in the repeat runs; an effect the other way counts as inactive or inconclusive; also: nearly all actives have a fitted effect of over 30% in size; also: potency is read from the fitted curve at half-maximal effect)
# How it was run: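 Compounds dissolved in DMSO were pin-transferred onto ER-beta-UAS-bla HEK293T cells that had settled 6 hr, and exposure ran 16 hr at 37C. Following the reporter read, CellTiter-Glo luminescence after 30 min at room temperature indicated cytotoxicity.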
# [6] = biological target: Androgen receptor (Homo sapiens) (UniProt P10275); assay: qHTS assay to identify small molecule agonists of the androgen receptor (AR) signaling pathway in the presence of an antagonist (AID 1259381); also: nearly all actives have a fitted effect of over 15% in size
# Chain of Androgen receptor (Homo sapiens) (P10275 whole entry, looked up): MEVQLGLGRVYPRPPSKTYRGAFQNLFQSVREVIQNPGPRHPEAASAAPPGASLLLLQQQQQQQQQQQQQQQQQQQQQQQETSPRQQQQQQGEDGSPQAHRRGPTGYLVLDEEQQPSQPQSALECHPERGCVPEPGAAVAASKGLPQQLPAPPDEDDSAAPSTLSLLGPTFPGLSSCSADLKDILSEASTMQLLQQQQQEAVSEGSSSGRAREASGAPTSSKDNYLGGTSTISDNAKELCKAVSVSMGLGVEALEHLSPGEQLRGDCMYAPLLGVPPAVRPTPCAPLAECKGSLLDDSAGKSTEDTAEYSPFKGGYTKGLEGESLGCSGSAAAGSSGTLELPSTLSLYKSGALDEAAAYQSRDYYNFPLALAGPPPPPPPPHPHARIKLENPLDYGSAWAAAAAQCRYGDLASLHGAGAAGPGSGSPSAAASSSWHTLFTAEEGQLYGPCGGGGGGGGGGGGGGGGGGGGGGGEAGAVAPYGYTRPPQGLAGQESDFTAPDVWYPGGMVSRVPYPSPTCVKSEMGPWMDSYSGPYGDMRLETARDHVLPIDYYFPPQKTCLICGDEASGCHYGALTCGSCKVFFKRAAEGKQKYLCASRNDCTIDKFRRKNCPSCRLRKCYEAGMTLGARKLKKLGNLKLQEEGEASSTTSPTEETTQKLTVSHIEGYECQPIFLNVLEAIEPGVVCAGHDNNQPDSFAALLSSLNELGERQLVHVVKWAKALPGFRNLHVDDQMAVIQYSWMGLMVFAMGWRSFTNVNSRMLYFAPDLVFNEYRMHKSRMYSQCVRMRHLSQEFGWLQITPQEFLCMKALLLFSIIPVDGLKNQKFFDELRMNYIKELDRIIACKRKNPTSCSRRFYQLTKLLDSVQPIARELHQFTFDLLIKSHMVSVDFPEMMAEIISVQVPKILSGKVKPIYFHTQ
# How it was run: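 Plated MDA-kb2 cells (3,000/well) were pre-incubated 5hr, given nilutamide (3.0uM final) or buffer, then dosed with compounds in DMSO at 15 concentrations. Luciferase activity was quantified by luminescence after 16hr at 37C.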
# [7] = qHTS assay to identify small molecule antagonists of the estrogen receptor beta (ER-beta) signaling pathway - cell viability counter screen (AID 1259382; active = well fitted curve in the direction sought with a large enough effect in the repeat runs; an effect the other way counts as inactive or inconclusive; also: nearly all actives have a fitted effect of over 55% in size; also: potency is read from the fitted curve at half-maximal effect)
# How it was run: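 CellTiter-Glo ATP luminescence measured after the LiveBLAzer read in the same wells; ER-beta-UAS-bla HEK293T cells, 16 hr compound treatment with 1nM 17-beta-estradiol agonist at 37C, 5% CO2.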
# [8] = biological target: Estrogen receptor (Homo sapiens) (UniProt P03372); assay: qHTS assay to identify small molecule agonists of the estrogen receptor alpha (ER-alpha) signaling pathway in the presence of an antagonist (AID 1259383); also: nearly all actives have a fitted effect of over 15% in size; also: potency is read from the fitted curve at half-maximal effect; as to activation: top concentration of the series differs between compounds
# Chain of Estrogen receptor (Homo sapiens) (P03372 whole entry, looked up): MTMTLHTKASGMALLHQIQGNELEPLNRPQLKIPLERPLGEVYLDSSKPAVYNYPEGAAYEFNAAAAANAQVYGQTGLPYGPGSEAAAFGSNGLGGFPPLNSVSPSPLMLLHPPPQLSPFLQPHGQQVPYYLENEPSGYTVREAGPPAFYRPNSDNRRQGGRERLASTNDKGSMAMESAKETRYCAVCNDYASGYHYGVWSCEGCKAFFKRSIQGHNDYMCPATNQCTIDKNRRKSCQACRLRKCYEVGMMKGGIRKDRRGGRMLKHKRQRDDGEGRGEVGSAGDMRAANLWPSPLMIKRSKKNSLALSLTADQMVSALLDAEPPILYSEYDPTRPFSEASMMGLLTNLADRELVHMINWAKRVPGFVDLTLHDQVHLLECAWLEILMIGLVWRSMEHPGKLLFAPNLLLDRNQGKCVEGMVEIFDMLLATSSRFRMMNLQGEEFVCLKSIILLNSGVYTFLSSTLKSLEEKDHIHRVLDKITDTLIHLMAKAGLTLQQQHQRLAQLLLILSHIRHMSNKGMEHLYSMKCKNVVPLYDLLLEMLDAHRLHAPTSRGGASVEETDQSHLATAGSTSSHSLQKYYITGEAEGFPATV
# How it was run: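 Luminescent ERE-luciferase reporter, VM7Luc4E2 cells (endogenous ER-alpha); 10.0nM ICI-182,780 final; 15-point compound titration; 22hr at 37C; ONE-Glo, 30min RT.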
# [9] = qHTS assay to identify small molecule agonists or antagonists of the thyroid stimulating hormone receptor (TSHR) signaling pathway - wild type cell line counter screen (AID 1259384)
# How it was run: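 Counter screen in untransfected Hek293: compounds (15-point titration, triplicate) plus phosphodiesterase inhibitor Ro20-1724 added after 18 h plating; 30 min RT. Intracellular cAMP via competitive d2/cryptate immunoassay, 1 h incubation.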
# [10] = biological target: Thyrotropin receptor (Homo sapiens) (UniProt P16473); assay: qHTS assay to identify small molecule antagonists of the thyroid stimulating hormone receptor (TSHR) signaling pathway (AID 1259385); also: nearly all actives have a fitted effect of over 20% in size
# Chain of Thyrotropin receptor (Homo sapiens) (P16473 whole entry, looked up): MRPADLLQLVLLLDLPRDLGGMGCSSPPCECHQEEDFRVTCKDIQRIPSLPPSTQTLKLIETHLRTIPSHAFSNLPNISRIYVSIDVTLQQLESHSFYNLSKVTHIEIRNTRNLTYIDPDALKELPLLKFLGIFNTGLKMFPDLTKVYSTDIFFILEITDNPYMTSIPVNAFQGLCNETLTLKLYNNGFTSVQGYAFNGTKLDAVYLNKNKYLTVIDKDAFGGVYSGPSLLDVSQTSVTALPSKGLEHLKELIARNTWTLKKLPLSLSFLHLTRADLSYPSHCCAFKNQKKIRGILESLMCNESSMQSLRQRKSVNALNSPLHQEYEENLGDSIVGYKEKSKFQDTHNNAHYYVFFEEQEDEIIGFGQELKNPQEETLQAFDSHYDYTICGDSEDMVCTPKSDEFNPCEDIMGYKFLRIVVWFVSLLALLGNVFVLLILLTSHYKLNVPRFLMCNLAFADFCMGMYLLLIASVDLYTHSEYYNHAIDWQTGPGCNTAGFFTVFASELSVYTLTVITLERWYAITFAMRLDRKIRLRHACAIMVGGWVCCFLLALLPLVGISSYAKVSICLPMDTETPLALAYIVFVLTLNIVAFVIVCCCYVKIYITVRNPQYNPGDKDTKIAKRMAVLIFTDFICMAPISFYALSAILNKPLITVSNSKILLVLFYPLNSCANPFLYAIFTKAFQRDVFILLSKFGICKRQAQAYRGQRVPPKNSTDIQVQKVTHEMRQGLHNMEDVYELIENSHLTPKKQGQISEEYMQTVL
# How it was run: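 Antagonist mode: compound-treated TSHR-expressing HEK293 cells were stimulated with 1.5 ng/mL TSH (final) in presence of Ro20-1724 for 30 min at RT. HTRF cAMP detection after 1 h; each compound tested at 15 concentrations, triplicate.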
# [11] = qHTS assay to identify small molecule agonists of the estrogen receptor alpha (ER-alpha) signaling pathway in the presence of an antagonist - cell viability counter screen (AID 1259386; active = well fitted curve in the direction sought with a large enough effect in the repeat runs; an effect the other way counts as inactive or inconclusive;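 also: cells exposed to compounds for 22 h at 37 °C before the viability read; nearly all actives have a fitted effect of over 30% in size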; also: potency is read from the fitted curve at half-maximal effect)
# How it was run: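 Using estrogen-depleted VM7Luc4E2 cells, the 15-concentration compound series was applied together with 10.0nM ICI-182,780 and incubated 22hr at 37C/5% CO2. Cell viability was then scored by CellTiter-Fluor.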
# [12] = biological target: Progesterone receptor (Homo sapiens) (UniProt P06401); assay: qHTS assay to identify small molecule antagonists of the progesterone receptor (PR) signaling pathway (AID 1346795; active = well fitted inhibition curve with a large enough effect in the signal ratio in the repeat runs, not every such curve was filed as active; the % refers to the signal ratio; also: potency is read from the fitted curve at half-maximal effect)
# Chain of Progesterone receptor (Homo sapiens) (P06401 whole entry, looked up): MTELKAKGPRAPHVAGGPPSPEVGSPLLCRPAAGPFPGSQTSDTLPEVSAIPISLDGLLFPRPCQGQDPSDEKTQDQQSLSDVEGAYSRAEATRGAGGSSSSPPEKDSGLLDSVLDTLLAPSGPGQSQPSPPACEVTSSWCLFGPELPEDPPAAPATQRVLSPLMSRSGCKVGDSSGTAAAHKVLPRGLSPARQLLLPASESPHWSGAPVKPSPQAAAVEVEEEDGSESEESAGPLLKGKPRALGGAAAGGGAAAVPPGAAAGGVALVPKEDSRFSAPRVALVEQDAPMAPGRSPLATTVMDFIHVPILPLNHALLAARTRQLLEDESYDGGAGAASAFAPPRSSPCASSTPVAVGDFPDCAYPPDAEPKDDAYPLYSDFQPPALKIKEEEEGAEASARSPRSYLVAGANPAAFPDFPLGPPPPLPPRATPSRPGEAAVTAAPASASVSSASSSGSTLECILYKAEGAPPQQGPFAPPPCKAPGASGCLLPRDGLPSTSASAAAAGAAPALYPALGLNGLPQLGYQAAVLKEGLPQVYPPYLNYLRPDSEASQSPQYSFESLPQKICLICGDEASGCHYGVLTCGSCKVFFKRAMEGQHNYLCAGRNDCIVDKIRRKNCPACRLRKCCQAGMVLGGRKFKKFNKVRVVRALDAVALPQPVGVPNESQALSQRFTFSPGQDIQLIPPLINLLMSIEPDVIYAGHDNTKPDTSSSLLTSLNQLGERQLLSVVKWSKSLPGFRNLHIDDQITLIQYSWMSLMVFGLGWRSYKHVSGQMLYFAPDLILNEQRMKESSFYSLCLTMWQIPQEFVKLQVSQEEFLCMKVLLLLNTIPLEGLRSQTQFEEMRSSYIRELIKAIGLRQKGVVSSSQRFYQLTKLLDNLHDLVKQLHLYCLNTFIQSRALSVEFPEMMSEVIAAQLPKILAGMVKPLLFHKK
# How it was run: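 Beta-lactamase reporter, HEK293T PR-UAS-bla line; 2% charcoal-stripped FBS; 6 hr pre-incubation, 37C/5% CO2. Compound + R5020 1 nM final, 16 hr. LiveBLAzer B/G FRET substrate, 2 hr RT; fluorescence intensity read.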
# [13] = qHTS assay to identify small molecule antagonists of the progesterone receptor (PR) signaling pathway - cell viability counter screen (AID 1346798; active = well fitted curve in the direction sought with a large enough effect in the repeat runs; an effect the other way counts as inactive or inconclusive; also: nearly all actives have a fitted effect of over 50% in size; also: potency is read from the fitted curve at half-maximal effect)
# How it was run: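 Luminescence readout (CellTiter-Glo, 30 min, RT) of viability in PR-UAS-bla HEK293T cells exposed to compound and R5020 agonist for 16 hr at 37C, 5% CO2; run in the same wells as the beta-lactamase reporter read.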
# [14] = qHTS assay to identify small molecule agonists of the progesterone receptor (PR) signaling pathway - cell viability counter screen (AID 1346799); also: nearly all actives have a fitted effect of over 45% in size; also: potency is read from the fitted curve at half-maximal effect
# How it was run: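 HEK293T PR-UAS-bla, 3,000 cells/well, 2% charcoal-stripped FBS; 6 h settle, compound 16 h at 37C/5% CO2; LiveBLAzer 2 h RT, then CellTiter-Glo 30 min RT, luminescence read.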
# [15] = qHTS assay to identify small molecule antagonists of the TGF-beta/Smad signaling pathway - cell viability counter screen (AID 1346824; active = well fitted curve in the direction sought with a large enough effect in the repeat runs; an effect the other way counts as inactive or inconclusive; also: nearly all actives have a fitted effect of over 50% in size)
# How it was run: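 Cytotoxicity counter-screen run in the same wells as the beta-lactamase Smad reporter read: CellTiter-Glo luminescence after 30 min at room temperature. HEK 293T SBE-bla cells had 5 hr compound exposure at 37 C with TGF-beta1 (0.25 ng/mL stock).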
# [16] = qHTS assay to identify small molecule agonists of the TGF-beta/Smad signaling pathway - cell viability counter screen (AID 1346829; active = well fitted curve in the direction sought with a large enough effect in the repeat runs; an effect the other way counts as inactive or inconclusive; also: top concentration of the series differs between compounds; nearly all actives have a fitted effect of over 45% in size)
# How it was run: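 Compound-treated SBE-bla HEK 293T cells (5 hr, 37 C) were assessed for viability with CellTiter-Glo in parallel with the reporter read.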
# [17] = qHTS assay to identify small molecule agonists of the TGF-beta/Smad signaling pathway (AID 1346859; active = well fitted activation curve with a large enough effect in the signal ratio in the repeat runs, not every such curve was filed as active; the % refers to the signal ratio; also: series mostly up to about 77 µM)
# How it was run: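 Read-out: fluorescence at 460 and 530 nm (405 nm excitation) after a 2 hr room-temperature incubation with beta-lactamase FRET substrate. SBE-bla HEK 293T cells had been treated with test compounds for 5 hr at 37 C.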
# [18] = biological target: Thyrotropin-releasing hormone receptor (Homo sapiens) (UniProt P34981); assay: qHTS assay to identify small molecule antagonists of the thyrotropin-releasing hormone receptor (TRHR) signaling pathway (AID 1346877; active = well fitted inhibition curve with a large enough effect in the repeat runs, not every such curve was filed as active; also: series mostly up to about 51 µM)
# Chain of Thyrotropin-releasing hormone receptor (Homo sapiens) (P34981 whole entry, looked up): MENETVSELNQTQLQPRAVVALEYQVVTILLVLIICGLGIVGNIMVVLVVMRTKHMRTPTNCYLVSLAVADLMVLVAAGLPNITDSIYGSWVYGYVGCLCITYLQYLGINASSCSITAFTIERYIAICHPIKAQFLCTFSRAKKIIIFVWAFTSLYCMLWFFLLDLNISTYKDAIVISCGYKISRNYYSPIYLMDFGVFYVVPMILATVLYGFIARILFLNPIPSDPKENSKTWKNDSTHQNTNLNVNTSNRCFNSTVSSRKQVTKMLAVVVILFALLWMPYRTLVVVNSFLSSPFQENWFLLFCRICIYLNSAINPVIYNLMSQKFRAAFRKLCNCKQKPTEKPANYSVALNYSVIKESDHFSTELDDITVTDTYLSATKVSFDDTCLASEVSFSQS
# How it was run: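 Calcium signal in dye-loaded TRHR/HEK293 cells; compounds added 5 min before TRH (1 nM final); fluorescence monitored 3 min at 1 s steps.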
# [19] = biological target: Estrogen receptor beta (Homo sapiens) (UniProt Q92731); assay: qHTS assay to identify small molecule agonists of the estrogen receptor beta (ER-beta) signaling pathway (AID 1259377; active = well fitted activation curve with a large enough effect in the signal ratio in the repeat runs, not every such curve was filed as active; the % refers to the signal ratio; also: potency is read from the fitted curve at half-maximal effect)
# How it was run: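 Beta-lactamase reporter readout: fluorescence of LiveBLAzer B/G FRET substrate after 2 h at room temperature, following 16 h compound treatment of ER-beta-UAS-bla HEK293T cells at 37C in 2% charcoal-stripped FBS medium.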
# [20] = biological target: Progesterone receptor (Homo sapiens) (UniProt P06401); assay: qHTS assay to identify small molecule agonists of the progesterone receptor (PR) signaling pathway (AID 1346784); also: nearly all actives have a fitted effect of over 30% in size
# How it was run: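 HEK 293T PR-UAS-bla reporter cells, 2% charcoal-stripped FBS; 6 hr settle at 37C/5% CO2, compound (DMSO) 16 hr, LiveBLAzer B/G FRET substrate 2 hr RT, fluorescence intensity read.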
Structure (SMILES),Potency [1],Potency [2],Potency [3],Potency [4],Potency [5],Potency [6],Potency [7],Potency [8],outcome [9],Potency [10],Potency [11],Potency [12],Potency [13],Potency [14],Potency [15],Potency [16],Potency [17],outcome [18],Potency [19],Potency [20]
O=C(OC(=O)c1ccccc1)c1ccccc1,inactive,inactive,inactive,inactive,inactive,inactive,inactive,inactive,inactive,inactive,inactive,inactive,inactive,inactive,inactive,inactive,inactive,inactive,,
C[C@]12CC[C@@H]3c4ccc(O)cc4CC[C@H]3[C@@H]1CC[C@@H]2OC(=O)CCC1CCCC1,inactive,13.3 µM (active),,,61.1 µM (active) and 29.8 µM (active),,inactive,4.9 nM (active) and 4.2 nM (active),inactive,inactive,inactive,0.386 µM (active),,,inactive,inactive,inactive,inactive,2.2 nM (active) and 2.7 nM (active),
O=C1Cc2cc(Cl)ccc2N1,inactive,inactive,inactive,,inactive,inactive,inactive,inactive,inactive,inactive,,inactive,inactive,inactive,inactive,inactive,inactive,inactive,inactive,inactive
CC(C)=CCC1C(=O)N(c2ccccc2)N(c2ccccc2)C1=O,inactive,inactive,,inactive,inactive,,inactive,inactive,inactive,inactive,,inactive,inactive,inactive,,inactive,inactive,inactive,inactive,inactive
CCCCCCC(C)(C)C(=O)O,inactive,inactive,inactive,inactive,inactive,inactive,inactive,inactive,inactive,inactive,inactive,inactive,inactive,inactive,inactive,inactive,inactive,inactive,,inactive
CCCCOc1ccc(OCCCN2CCOCC2)cc1,inactive,13.3 µM (active),inactive,inactive,,,inactive,inactive,inactive,inactive,inactive,,inactive,inactive,inactive,inactive,inactive,,inactive,
Cc1ccccc1S,inactive,inactive,inactive,,inactive,,inactive,inactive,inactive,inactive,inactive,inactive,inactive,inactive,inactive,inactive,inactive,inactive,inactive,inactive
O=C(O)CCc1nc(-c2ccccc2)c(-c2ccccc2)o1,inactive,inactive,,inactive,,,inactive,inactive,inactive,inactive,inactive,inactive,inactive,,inactive,inactive,inactive,inactive,inactive,inactive
O=C(Nc1cccc2c(=O)cc(-c3nn[nH]n3)oc12)c1ccc(OCCCCc2ccccc2)cc1,inactive,inactive,inactive,inactive,10.6 µM (active),,,,inactive,inactive,inactive,inactive,inactive,,inactive,inactive,,inactive,inactive,inactive
O=C1Cc2ccccc2N1c1c(Cl)cccc1Cl,inactive,inactive,54.5 µM (active),,19.3 µM (active),inactive,inactive,inactive,inactive,,inactive,,,,inactive,inactive,inactive,,inactive,inactive
CCC(C)(C)OC,inactive,inactive,,,inactive,,inactive,inactive,inactive,inactive,inactive,inactive,inactive,,,inactive,inactive,inactive,inactive,inactive
CS(=O)(=O)c1ccc(-c2cn3ccccc3n2)cc1,11.9 µM (active),33.5 µM (active),,inactive,,inactive,inactive,inactive,inactive,inactive,,,29.8 µM (active),,inactive,inactive,inactive,inactive,inactive,inactive
Cc1cccc(N(C)C(=S)Oc2ccc3c(c2)CCC3)c1,inactive,inactive,,inactive,,,inactive,inactive,,,inactive,11.9 µM (active),,inactive,,inactive,inactive,,inactive,inactive
Oc1cc2c(cc1O)[C@H]1c3ccc(O)c(O)c3OC[C@@]1(O)C2,inactive,17.4 µM (active),,61.9 µM (active),inactive,,inactive,inactive,,,27.6 µM (active),,,,,inactive,inactive,inactive,inactive,
CCCCCC[C@@H](O)C/C=C\CCCCCCCC(=O)O,inactive,inactive,,inactive,,,,,inactive,inactive,inactive,inactive,,,inactive,inactive,inactive,,inactive,inactive
CCCCN(CCN(CCCC)C(=O)N1CCOCC1)C(=O)N1CCOCC1,inactive,13.3 µM (active),,,inactive,inactive,inactive,inactive,inactive,,inactive,,,29.8 µM (active),,inactive,,inactive,inactive,inactive
Clc1ccc(Nc2nnc(Cc3ccncc3)c3ccccc23)cc1,inactive,1.19 µM (active),13.3 µM (active),,,,inactive,inactive,inactive,inactive,inactive,26.6 µM (active),,,inactive,inactive,inactive,,inactive,
CC1(CN2CCC(n3c(=O)[nH]c4ccccc43)CC2)OCc2ccccc2-n2cccc21 (configuration not stated),inactive,23.7 µM (active),,29.8 µM (active),23.7 µM (active),,29.8 µM (active),inactive,inactive,inactive,inactive,,,,inactive,inactive,inactive,,inactive,
